High-throughput results: PubChem, National Center for Advancing Translational Sciences (NCATS)
LmPK activator – LmPK (Leishmania mexicana) enzyme activation; Q27686; purified LmPK, Kinase-Glo ATP luminescence, 1 h; activity change, negative = inhibition, % at 57.5 µM; 290,000 tested, under 10 active; AID 1722; calls by dose curve
Target sequence (Q27686 whole entry, looked up): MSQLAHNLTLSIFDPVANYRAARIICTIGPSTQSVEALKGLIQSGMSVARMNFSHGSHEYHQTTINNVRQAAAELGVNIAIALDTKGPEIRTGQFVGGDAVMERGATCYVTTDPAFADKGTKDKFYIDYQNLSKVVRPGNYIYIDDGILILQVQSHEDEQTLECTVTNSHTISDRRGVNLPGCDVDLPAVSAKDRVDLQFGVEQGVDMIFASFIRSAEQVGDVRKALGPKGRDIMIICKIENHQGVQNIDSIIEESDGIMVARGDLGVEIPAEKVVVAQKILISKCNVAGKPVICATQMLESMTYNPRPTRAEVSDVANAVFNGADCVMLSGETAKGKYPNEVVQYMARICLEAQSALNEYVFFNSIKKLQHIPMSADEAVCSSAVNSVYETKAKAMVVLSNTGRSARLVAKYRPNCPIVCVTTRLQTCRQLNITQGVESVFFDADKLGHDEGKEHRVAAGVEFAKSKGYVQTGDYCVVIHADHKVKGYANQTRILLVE
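Purified LmPK (0.1 nM) converted ADP (0.1 mM, ~10-fold below Km) plus PEP (0.5 mM, at Km) to ATP over 1 h at room temperature in pH 7.2 imidazole buffer. Generated ATP was read by luciferase luminescence.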
Each line names hits and unclear results; the compound was inactive in the other large screens. A selection follows.

CCc1nc2sc3c(O)cc(=O)[nH]c3c2cc1C	none
c1csc(-c2nc(CN3CCSCC3)cs2)c1	none
Cc1ccc(-c2c[nH]c(=S)n2-c2ccccc2F)cc1	none
CC(=O)c1cn(Cc2ccccc2)c(=O)[nH]c1=O	none
COc1ccc(-c2nc3ccccn3c2Cl)cc1	none
CCOC(=O)N1CCN(Cc2nnc(-c3ccccc3C)o2)CC1	none
CCc1ccc(NC(=O)Nc2ccsc2C(=O)OC)cc1	none
Fc1ccc(-n2nnc(-c3nccs3)n2)cc1	none
CC1C(=O)NN=C1C(=O)N/N=C/c1cccs1 (centres undefined)	none
S=c1[nH]nc(Cn2cnc3ccccc32)n1-c1ccccc1Cl	none
COc1cc(-c2n[nH]c(=S)n2-c2ccc(Br)cc2)cc(OC)c1OC	none
CCOc1cc(/C=N/N=C2/NC(=O)C(CC(=O)O)S2)ccc1OCc1ccccc1Cl (centres undefined)	none
COc1ccc(/C=N/Nc2ncccc2[N+](=O)[O-])c(OC)c1	none
Cc1cc(N2C(=O)C=CC2=O)c([N+](=O)[O-])cc1C	none
N/C(=N\OC(=O)c1ccc(Cl)cc1)c1[nH]ncc1Br	none
CCOc1ccc(NC(=O)Nc2cccnc2)cc1	none
Cc1ccc(N/C=C/C(=O)c2cccs2)cc1	none
CC(C)n1c(=S)[nH]c2cc(Cl)ccc21	none
Cc1ccc(-n2c(-c3c(-c4ccccc4)noc3C)n[nH]c2=S)cc1	none
CC(=O)N/C(=C\c1ccccc1)C(=O)OCc1cc(C)ccc1C	none
OCc1c[nH]c(=S)n1CCOc1cccc(C(F)(F)F)c1	none
Nc1ncccc1OCc1ccc(Cl)c(Cl)c1	none
S=c1[nH]nc([C@@H]2C[C@H]2c2ccccc2)n1-c1ccccc1Cl	none
O=[N+]([O-])c1ccc(OCc2n[nH]c(=S)n2-c2ccccc2)cc1	none
Cc1cc2nc(CS)[nH]c2cc1C	none
O=C(N=C1N=C2C=CC(Br)=CN2Cc2ccccc21)c1ccc([N+](=O)[O-])cc1[N+](=O)[O-]	none
COc1ncccc1-c1nnn(-c2ccccc2)n1	none
N#C/C(=C\c1cccs1)C(=O)Nc1ccccn1	none
CCCNC(=O)Cn1sc2nc(C)cc(C)c2c1=O	none
COc1cccc(NC(=O)Nc2ccccc2C(N)=O)c1	none
Cn1cc(Cl)c(-c2n[nH]c(=S)n2C2CCCCC2)n1	none
Cc1nc(NC(=O)c2cccs2)ccc1Br	none
CCCCC(CC(O)COCCC)c1n[nH]c(=S)n1-c1ccccc1 (centres undefined)	none
CN(Cc1ccon1)Cc1cn(C)nc1-c1cccc(Cl)c1	none
c1coc(-c2nnc(-c3ccco3)nn2)c1	none
Oc1ccc(CCc2n[nH]c(=S)n2-c2ccc(F)cc2)cc1	none
Cc1nonc1C(=O)N/N=C/c1cccc(O)c1	none
Cc1ccc(C(=O)Nc2cc3ccccc3oc2=O)cc1	none
O=[N+]([O-])c1ccc(Sc2cccc[n+]2[O-])c2nonc12	none
COc1ccc(/C=N/NC(=O)c2ccc[nH]2)cc1	none
CCOC(=O)C(C(C)=O)c1c(Br)c(O)c(O)c2c(C(=O)c3ccc(C)cc3)coc12 (centres undefined)	none
C=CCN1C(=O)/C(=c2\sc3nc(=O)c(Cc4ccc(OC)c(OC)c4)nn3c2=O)c2ccccc21	none
c1ccc(-c2nc(-c3nccc4ccccc34)oc2-c2ccccc2)cc1	none
O=C(NC(=O)c1ccccc1O)c1ccc2c(c1)CCO2	none
CC1=C/C(=C(\c2cc(C)c(O)c(Br)c2)c2ccccc2S(=O)(=O)O)C=C(Br)C1=O	none
CCOC(=O)C1=C(C)C/C(=N\NC(=O)c2ccccc2O)CC1	none
Cc1cccc2c1c1ccc3c(c1n2C)C(=O)C=CC3=O	none
CCc1ccc(C(=O)COC(=O)c2n[nH]c3ccccc23)cc1	none
Cc1ccc(C(=O)Nc2ccc(C(=O)N3CCCCC3)cc2)o1	none
CC(C)C(c1nnnn1Cc1ccc(F)cc1)N1CCN(c2ccc(O)cc2)CC1 (centres undefined)	none
CCCCN(CC)CCCNC(=O)CN1C(=O)CSc2ccc(S(=O)(=O)N3CCOCC3)cc21	none
CCCc1ccc(C(=O)/C=C/N(C)C)cc1	none
CCOC(=O)C(=O)Nc1cc(C)on1	none
Cc1ccc(-n2[nH]c(C)c(/C=N/Nc3ccc([N+](=O)[O-])cc3[N+](=O)[O-])c2=O)cc1	none
O=C1N=c2ccc([N+](=O)[O-])cc2=C1c1sc(=O)[nH]c1O	none
COCC(=O)Nc1cc(C(=O)Nc2ccccc2)ccc1Cl	none
Cc1nc2cc(NC(=O)Nc3ccccc3Cl)ccc2n1C	none
COc1ccc(C(=O)NN/C(=N/S(=O)(=O)c2ccc(C)cc2)c2ccccc2)cc1	none
FC(F)(F)c1cccc(-c2nc3nc(Cl)c(Cl)nc3[nH]2)c1	none
O=c1[nH]c(SCc2n[nH]c(=S)n2-c2ccccc2)nc2sc3c(c12)CCC3	none
Cc1ccc(-n2nnc(-c3nccn3C)n2)cc1	none
c1ccc(-c2cn3c(n2)-c2ccccc2C3)cc1	none
CCn1c(-c2csc3c2CCC(C)C3)n[nH]c1=S (centres undefined)	none
COc1cc(N=Nc2cccc(S(N)(=O)=O)c2)c2ccccc2c1N	none
COc1ccc(OC)c(S(=O)(=O)ON2C(=O)c3ccccc3C2=O)c1	none
O=C(c1ccc2c(c1)OCCCO2)c1cccs1	none
